Reference: PubChem BioAssay (NCATS)
Inconclusive results are not listed. Activity calls are given as the source filed them. Calls come from the whole dose curve; as a rule, active = well fitted curve in the direction sought with a large enough effect; inconclusive = small, poorly fitted or top-dose-only effect, or another doubt; inactive = no such curve, though single readings can be large; an effect the other way counts as inactive or inconclusive.

Experiment: qHTS for compounds that reverse cellular toxicity of Amyloid beta (A-beta) peptide in yeast: LOPAC Validation Assay (AID 720559)
Details: yeast expressing A-beta; series mostly up to 46.1 µM
Procedure, shortened: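 Rescue of A-beta toxicity was scored as yeast growth by 600 nm absorbance after 48 hr at 30 C with compound. Normalization used DMSO (negative) and equimolar ferric chloride plus clioquinol (positive).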

| Compound | outcome |
| --- | --- |
| O=c1[nH]c(=O)n([C@H]2C[C@@H](O)[C@@H](CO)O2)cc1C=CBr | inactive |
| CN[C@H](CC(C)C)C(=O)N[C@H]1C(=O)N[C@@H](CC(N)=O)C(=O)N[C@@H]2C(=O)N[C@H]3C(=O)N[C@H](C(=O)N[C@H](C(=O)O)c4cc(O)cc(O)c4-c4cc3ccc4O)[C@H](O)c3ccc(c(Cl)c3)Oc3cc2cc(c3O[C@@H]2O[C@H](CO)[C@@H](O)[C@H](O)[C@@H]2O[C@H]2C[C@](C)(N)[C@H](O)[C@H](C)O2)Oc2ccc(cc2Cl)[C@H]1O | inactive |
| COc1ccc2cc([S+]([O-])Cc3ncc(C)c(OC)c3C)nc2c1 | inactive |

Experiment: qHTS for Activators of Parkin Expression: LOPAC Validation Assay (NLuc Reporter) (AID 720572)
Details: Parkin promoter NanoLuc reporter cells, luminescence, percent of positive control, DMSO as zero; series mostly up to 46.1 µM
Procedure, shortened: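 Cells harboring the Parkin-promoter coincidence reporter were treated for 24 h at seven concentrations. NLuc output was measured sequentially after the FLuc channel and scaled between DMSO and positive control values.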

| Compound | outcome |
| --- | --- |
| O=c1[nH]c(=O)n([C@H]2C[C@@H](O)[C@@H](CO)O2)cc1C=CBr | inactive |
| CN[C@H](CC(C)C)C(=O)N[C@H]1C(=O)N[C@@H](CC(N)=O)C(=O)N[C@@H]2C(=O)N[C@H]3C(=O)N[C@H](C(=O)N[C@H](C(=O)O)c4cc(O)cc(O)c4-c4cc3ccc4O)[C@H](O)c3ccc(c(Cl)c3)Oc3cc2cc(c3O[C@@H]2O[C@H](CO)[C@@H](O)[C@H](O)[C@@H]2O[C@H]2C[C@](C)(N)[C@H](O)[C@H](C)O2)Oc2ccc(cc2Cl)[C@H]1O | inactive |
| COc1ccc2cc([S+]([O-])Cc3ncc(C)c(OC)c3C)nc2c1 | inactive |
